From PubChem
NS1 inh: inhibitors of influenza NS1 protein function; Potency, µM (doses to about 46.1 µM), inactives show at the highest dose activity, positive = more growth; 270,000 tested, 0.4% active; calls by dose curve; note: actives are rising curves; nearly all actives have a fitted effect of over 50% in size
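In this qHTS, NS1 from influenza A is expressed in budding yeast, where it slows growth. Cells are switched from glucose to 2% galactose medium (pH 6.0, -URA), treated with compound, and growth recovery is read at OD600.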
Sm TGR inh: inhibitors of Schistosoma mansoni thioredoxin glutathione reductase. 360,000 tested, 3% active. purified TGR, DTNB reduction, TNB absorbance 405 nm. Potency, µM (doses to about 114 µM), inactives show at the highest dose activity change, negative = inhibition, usual class: inhibitors. Q962Y6; note: % is set by controls: 0 for no effect and ±100 for the full control effect; nearly all actives have a fitted effect of over 60% in size
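TGR 20 nM + NADPH 100 uM (dispensed conc.), cpd preinc 15 min RT; start with NADPH (500 uM addition) then DTNB (15 mM addition). Kinetic TNB absorbance, 405 nm filter. Four-parameter Hill fit across titration.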
AMA1-RON2 inh: AMA1-RON2 (P. falciparum) interaction inhibition; 360,000 tested, 0.2% active; AlphaScreen AMA1-biotinylated RON2 peptide binding; Potency, µM (series often up to 58.2 µM), for the others: top-dose activity change, negative = inhibition, hits mostly inhibitors;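 note: 0% = vehicle wells and -100% = peptide control; nearly all actives have a fitted effect of over 45% in size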
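AMA1 (3D7) with his tag at 25 nM final met compounds first, then biotinylated RON2 peptide at 25 nM; detection used donor plus acceptor beads, 10 µg/mL apiece, read by AlphaScreen after 30 min at room temperature.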
Pf growth 96h: P. falciparum growth inhibition at 96 hour, primary screen for plastid delayed-death inhibitors; P. falciparum luciferase reporter growth, 96 h; Potency, µM (titrated, usually from 28.7 µM), without a hit: at the highest dose activity change, negative = inhibition, most hits filed as inhibitors; 320,000 tested, 6.9% active; AID 504834; note: % is set by controls: 0 for no effect and ±100 for the full control effect
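Parasite growth measured via integrated firefly luciferase reporter in P. falciparum. Infected erythrocytes at 2% hematocrit, 0.05% parasitemia final were treated 96 hours at 37 C under 5% CO2, and luminescence was read.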
Pf growth 48h: P. falciparum growth inhibition at 48 hours (one generation). 310,000 tested, 5.9% active. P. falciparum luciferase growth in erythrocytes, 48 h. Potency, µM (highest dose often 28.7 µM), for inactives: top-dose activity change, negative = inhibition, most hits filed as inhibitors; note: % is set by controls: 0 for no effect and ±100 for the full control effect
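Erythrocytes infected with P. falciparum carrying an integrated firefly luciferase reporter (2% hematocrit, 0.1% parasitemia final) were exposed to compounds in RPMI 1640 with 0.5% Albumax at 37 C, 5% CO2. Growth inhibition was scored as reduced luminescence.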
The depositor's hits bear a star; ? = inconclusive; . = not tested or not shown. The list is not random: actives were taken first. Their share in the collection is about 11%. Unless noted, calls come from the whole dose curve; as a rule, active = well fitted curve in the direction sought with a large enough effect; inconclusive = small, poorly fitted or top-dose-only effect, or another doubt; inactive = no such curve, though single readings can be large; an effect the other way counts as inactive or inconclusive. Potency is the fitted concentration of half-maximal effect.

SMILES | NS1 inh | Sm TGR inh | AMA1-RON2 inh | Pf growth 96h | Pf growth 48h
CCOc1cc(CNC(C)C(O)c2ccccc2)cc(Cl)c1OCC (stereo not given) | 6% | -10% | -3% | ? | 1.5µM*
O=C(c1ccc(-c2ccccc2)cc1)N1CCN(c2ncccn2)CC1 | -20% | -1% | -14% | 10µM* | -7%
O=C(O)[C@@H]1[C@@H]2C[C@H]3c4[nH]c5ccccc5c4CCN3C[C@@H]2CC[C@@H]1O | . | . | . | 5.7µM* | ?
COc1ccc(CNS(=O)(=O)c2ccc(F)c(C(=O)Nc3ccc(OC)cc3)c2)cc1 | . | 9% | -5% | ? | -4%
CC(C)(C)c1cnnn1-c1ccc(C=O)cc1 | -7% | -5% | 7% | 28% | -6%
CCOc1ncccc1C(=O)OCc1cccc([N+](=O)[O-])c1 | . | 8% | 26% | 15% | 17%
CCC(NC(=O)c1ccccc1Br)c1ccccc1 (stereo not given) | -2% | 5% | -3% | 16% | 16%
Oc1c(N=NC(=S)Nc2ccccc2F)c2ccccc2n1Cc1ccccc1Cl | . | 0% | 20% | ? | 5.2µM*
O=C(CCNc1ccc(Cl)c(C(F)(F)F)c1)c1ccco1 | -44% | ? | 0% | -11% | 14%
C=CCn1c(=O)/c(=C/c2ccc(O)cc2)s/c1=C(/C#N)c1nnc2n1CCCCC2 | -53% | -12% | -2% | ? | ?
COCC(C)NC(=O)c1cc2c(ccc3ccccc32)oc1=O (stereo not given) | -3% | 0% | 11% | 125% | -4%
CC(C)c1ccc(NC(=O)CN2C(=O)C3(SCC(=O)N3c3ccc(F)cc3)c3ccccc32)cc1 (stereo not given) | . | 13% | . | . | .
CCOC(=O)c1cn(CC)c2cc(N3CCSCC3)c(F)cc2c1=O | -4% | 36% | 1% | -2% | 0.93µM*
C=CCn1c(=O)/c(=C/c2cc(OC)c(OC)c(OC)c2)s/c1=C(/C#N)c1nc2ccccc2n1C | 12% | 0% | -18% | 80% | 5.2µM*
O=C(Nc1cccnc1)c1cccs1 | -9% | 2% | -2% | 6% | 30%
O=C(NNC1=Nc2ccccc2SC1)c1cccc([N+](=O)[O-])c1 | -3% | 7% | 46% | 10µM* | ?
CC1CCN(C(=O)c2[nH]cnc2C(=O)Nc2ccccc2)CC1 | . | . | 80% | . | .
Cc1ccc(NS(=O)(=O)c2cc3[nH]c(=O)c(=O)[nH]c3cc2C)cc1N(C)C | . | 10% | . | . | .
CCOc1cc(-c2noc(N)c2C(=O)OC)cc(OCC)c1OCC | -4% | -1% | 14% | 12µM* | -14%
Cc1c(C(=O)NCc2ccc3c(c2)OCO3)oc2ccc(S(=O)(=O)N3CCCCCC3)cc12 | -32% | 3% | -5% | ? | 13µM*
O=C(CN1CCN(Cc2ccccc2Cl)C1=O)NCc1ccco1 | 0% | ? | 5% | 3.3µM* | 6%
CCC(NC(=O)c1ccncc1)c1ccccc1 (stereo not given) | 16% | 2% | 2% | 15µM* | 2%
C=CCNC(=S)Nc1sc2c(c1C(N)=O)CCCC2 | 0% | 1% | 59% | 2% | 7%
CC(=O)Nc1ccc(S(=O)(=O)Nc2cccc(-c3ccc4nncn4n3)c2)cc1 | . | 5% | -4% | 2.1µM* | -26%
COc1ccc(-n2c(=O)c(CCC(=O)N3CCN(c4ccccc4O)CC3)nc3ccccc32)cc1 | . | -1% | -21% | 8.3µM* | 3.7µM*
CCOc1ccc(/C=C2/Sc3ccc(C(=O)N4CCN(C(=O)c5ccco5)CC4)cc3N(C)C2=O)cc1OC | . | 0% | . | ? | -16%
Cc1ccc2c(c1)-c1c(cnn1CC(=O)N1CCN(c3cc(C)ccc3C)CC1)CO2 | . | 15% | . | . | .
COc1cccc(CN2CCNC(=O)C2CC(=O)NCc2cn3ccccc3n2)c1OC (stereo not given) | -2% | ? | 17% | 10µM* | 22%
